FID counter = compounds displacing fluorescent DNA intercalator, primary screen, artefact control for HCV NS3 helicase inhibitor project, biochemical, FID fluorescence; DNA fluorescent intercalator displacement; inhibition, % at 7.9 µM; hit rate 0.17% among 290,000; in the data active = inhibition above about 37%;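 note: higher means more ethidium bromide displaced from hairpin DNA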
MEKK3 PB1 HTS = modulators of MEKK3-MEK5 PB1 binding, primary screen, biochemical, wildtype MEKK3, multiplex bead flow cytometry, Alexa488-MEK5; bead-based flow cytometry, Alexa488-MEK5 binding to MEKK3; actives lie on both sides; 0 = blocked by unlabeled MEK5, 100 = vehicle; binding response (% of control), % at 10 µM; hit rate 1.4% among 290,000;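 active = binding response more than 3 SD above or below the average of its plate-row segment, actives on both sides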;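 note: Alexa488 bead fluorescence after subtracting the streptavidin-only scavenger bead signal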
MEKK2mut PB1 HTS = MEK5 binding signal on mutant MEKK2 PB1, primary screen, biochemical, multiplex bead flow cytometry, Alexa488-MEK5. Alexa488-MEK5 binding to MEKK2 mutant. percent response, % at 10 µM. hit rate 0.35% among 290,000; in the data active = percent response above about 24%, passing the limit was not always enough
MEKK2wt PB1 HTS = modulators of MEK5 binding to wildtype MEKK2, primary screen, biochemical, multiplex bead flow cytometry, Alexa488-MEK5 | Mitogen-activated protein kinase kinase kinase 2 (Homo sapiens), Q9Y2U5 | Alexa488-MEK5 binding to MEKK2 WT; actives lie on both sides | binding response (% of control), % at 10 µM | hit rate 1.1% among 290,000; in the data active = binding response below about 67% or above about 130%
dFosB act = activators of delta FosB homodimer, primary screen, biochemical, fluorescence polarization, TAMRA-CDK5 oligo, single point; purified delta FosB; percent of positive-control signal above neutral wells; Protein FosB (Mus musculus), P13346; activation, % at 25 µM; hit rate 0.99% among 340,000;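 active = mean activation above about 17%, with every replicate also reaching it, limit read from the data, passing the limit was not always enough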
Target sequence (P13346 whole entry, looked up): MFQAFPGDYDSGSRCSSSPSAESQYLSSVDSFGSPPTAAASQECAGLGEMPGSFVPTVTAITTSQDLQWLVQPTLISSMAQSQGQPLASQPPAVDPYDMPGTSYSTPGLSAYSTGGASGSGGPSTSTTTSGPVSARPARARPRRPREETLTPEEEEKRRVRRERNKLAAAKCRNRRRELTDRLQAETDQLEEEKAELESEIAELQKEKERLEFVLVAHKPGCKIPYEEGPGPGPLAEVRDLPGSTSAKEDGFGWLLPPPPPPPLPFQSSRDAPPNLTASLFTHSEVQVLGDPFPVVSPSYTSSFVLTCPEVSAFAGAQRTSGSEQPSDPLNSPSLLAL
MEKK2wt confirm = modulators of MEK5 binding to wildtype MEKK2, confirmation, biochemical, single concentration, multiplex bead flow cytometry | shares compounds with MEKK3 PB1 HTS | Alexa488-MEK5 binding to MEKK2 WT; actives lie on both sides | binding response (% of control), % at 10 µM | hit rate 2.4% among 5,900 | AID 1892, 2009; in the data active = binding response below about 16% or above about 210%; inactive = in between
MEKK2mut confirm = mutant MEKK2 PB1-MEK5 binding signal retest – biochemical, single concentration, multiplex bead flow cytometry, confirmation. shares compounds with MEKK3 PB1 HTS. hit rate 2% among 5,900. percent response, % at 10 µM. Alexa488-MEK5 binding to MEKK2 mutant. AID 1893, 2009; in the data active = percent response mostly above about 71%, no sharp cut-off; inactive = mostly below about 38%;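 note: higher means compound restores mutant binding toward wildtype level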
MEKK3 confirm = MEKK3 wild-type PB1 binding to MEK5, inhibitors, confirmation, biochemical, bead multiplex flow cytometry, single concentration, wildtype | shares compounds with MEKK3 PB1 HTS | Alexa488-MEK5 binding to MEKK3; active compounds read low | binding response (% of control), % at 10 µM | hit rate 1.8% among 5,900 | AID 1894, 2009;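 active = binding response below 72% of control, or above a set upper limit, though filed actives all read lower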;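 note: lower values mean stronger disruption of MEK5 binding to MEKK3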
A number is an active result; – = inactive; ? = inconclusive; · = not tested or not shown; [ ] = remark or other dose. Rows were chosen to be rich in hits. Some 2.9% of all compounds tested hit in one or more screens of this group.

SMILES	FID counter	MEKK3 PB1 HTS	MEKK2mut PB1 HTS	MEKK2wt PB1 HTS	dFosB act	MEKK2wt confirm	MEKK2mut confirm	MEKK3 confirm
Cc1c(C(=O)NCCSCc2c(F)cccc2Cl)cnn1-c1ccc(Cl)cc1	–	129.0	–	–	–	–	–	–
CCOc1ccc(CNC2CCCCCCC2)cc1OC	–	–	–	–	–	·	·	·
COc1ccccc1NC1=NCC(=O)N1Cc1ccccc1	–	–	47	–	–	–	–	–
COC(=O)N1N=C(c2ccccc2)CC1(O)C(F)(F)F (stereo unspecified)	–	0.0[inhibitor]	–	-5.0[inhibitor]	–	–	–	–
CCN(CC)c1nc(N)c([N+](=O)[O-])c(NCCO)n1	–	134	–	–	–	–	–	–
CCN(c1ccccc1)S(=O)(=O)c1ccc(C(=O)N(C)Cc2cccs2)cc1	·	·	·	·	–	·	·	·
Cc1ccc(NC(=O)c2cc3ccccc3oc2=N)cc1	–	–	–	–	–	·	·	·
Cc1cc(=O)oc2cc(OCC(=O)NCc3ccncc3)ccc12	–	–	–	–	–	·	·	·
C/C(=N\N1CCN(c2ccccc2)CC1)c1ccncc1	–	–	–	–	–	·	·	·
CC(C)(C)CC(=O)NCc1ccc(F)cc1	–	–	–	–	–	·	·	·
CCN1CCN(CCNC(=O)c2ccc(/C=C3\Sc4ccccc4N(Cc4ccccc4F)C3=O)cc2)CC1	–	–	–	–	–	·	·	·
C#CCOCCOCCOCCNc1nc(N2CCN(C(=O)[C@H]([C@@H](C)CC)n3cc([C@@H](N)CO)nn3)CC2)nc(N2CCN(C(=O)[C@H](Cc3cc4ccccc4[nH]3)n3cc([C@@H](N)Cc4ccc(O)cc4)nn3)CC2)n1	·	–	–	155	·	231	114	–
COc1ccc(CC(=O)OCC(=O)N2CCCc3ccccc32)cc1OC	·	·	·	·	–	·	·	·
COC(=O)CS(=O)(=O)c1cccc2cccnc12	–	3.0[inhibitor]	–	4.0[inhibitor]	–	–	–	–
O=C(CNc1n[nH]c(=O)[nH]c1=O)N/N=C/C=C/c1ccccc1	–	–	–	–	–	·	·	·
CC(=O)Nc1cc(NC(C)=O)cc(-c2nc3ccccc3[nH]2)c1	–	–	–	–	–	·	·	·
COc1ccccc1C(CNC(=O)C1CC(=O)N(Cc2ccc(C)cc2)C1)N1CCCC1 (stereo unspecified)	·	·	·	·	–	·	·	·
Cc1ccc2nc(SC(C(=O)Nc3ccc(F)cc3)c3ccccc3)[nH]c2c1 (stereo unspecified)	–	153.0	–	–	?	–	–	–
Cc1ccccc1N(CC(=O)NC1CCCC1)C(=O)C1(C)CC(=O)N=C2C=CC=CN21 (stereo unspecified)	–	46.0[inhibitor]	–	–	–	–	–	–
Cc1ccccc1-c1nn(-c2ccc(F)cc2F)cc1CNCCCN(C)C	42	–	–	140	–	–	–	–
COc1ccc(-c2nsc3c(N4CCCC4)ncnc23)cc1	–	-1.0[inhibitor]	–	-2.0[inhibitor]	–	–	–	–
Cc1ccc2cc(CN(Cc3ccco3)C(=O)NC3CCCCC3)c(=O)[nH]c2c1C	–	64.0[inhibitor]	–	–	–	–	–	–
CCN(CC)CCCN(C(=O)c1ccc(OC)cc1)c1nc(-c2ccc(OC)cc2)cs1	44.1	–	–	165.0	–	–	–	–
O=C(Nc1nc2ccccc2c(=O)[nH]1)c1ccccc1SCc1ccccc1	–	–	–	–	–	·	·	·
Cc1c(Cl)cnc(NC(=O)CSc2nncs2)c1Cl	–	144	–	–	–	–	–	–
SMILES	FID counter	MEKK3 PB1 HTS	MEKK2mut PB1 HTS	MEKK2wt PB1 HTS	dFosB act	MEKK2wt confirm	MEKK2mut confirm	MEKK3 confirm
O=C(Nc1cccc(C(F)(F)F)c1)C(SCCO)c1ccccc1 (stereo unspecified)	–	131	–	–	–	–	–	59
CC(C)N1CCc2c(sc(NC(=O)c3ccc(S(=O)(=O)N4CCc5ccccc54)cc3)c2C(N)=O)C1	–	–	56.0	196.0	54.7	–	–	–
COC(=O)C1CCN(C(=O)Cc2c(OC)ccc3cc(Br)ccc23)CC1	–	–	–	–	–	·	·	·
CCc1ccccc1NC(=S)NC1CC2CCC(C1)N2Cc1ccco1 (stereo unspecified)	–	–	–	–	–	·	·	·
COc1ccc(CN2CCNC(=O)C2CC(=O)NCCc2nc(C)c3c(n2)CCC3)cc1C (stereo unspecified)	–	–	–	–	–	·	·	·
O=C(c1c[nH]c(C(=O)C(Cl)(Cl)Cl)c1)c1ccc(F)cc1Cl	–	1.0[inhibitor]	–	-2.0[inhibitor]	–	–	–	–
O=C(NCCNC(=O)c1cc(Cl)ccc1Cl)c1ccco1	–	–	–	–	–	·	·	·
CCc1ccc(CNCCSc2nnnn2C)cc1	–	–	–	–	–	·	·	·
COc1ccc(CC(=O)Nc2cc(Cl)ccc2N2CCCC2)cc1	–	–	–	–	–	·	·	·
CC(=O)N1CCN(c2ccc(NC(=O)c3ccc(OCc4ccccc4)cc3)cc2)CC1	–	62[inhibitor]	–	–	–	–	–	–
O=C(Nc1ccccc1)c1ccc2c(c1)OCCO2	–	–	–	–	–	·	·	·
CCCN1C(=O)c2cccc3c(N4CCCCC4)ccc(c23)C1=O	–	–	–	60[inhibitor]	–	–	–	–
CCc1ccc(C2CC(c3ccco3)=NN2S(C)(=O)=O)cc1 (stereo unspecified)	–	–	55	·	–	–	–	–
COC(=O)Cc1cc(=O)n(-c2nc3ccccc3[nH]2)[nH]1	–	73.0[inhibitor]	–	–	–	–	–	–
O=C(COC(=O)c1ccc(S(=O)(=O)N2CCCC2)cc1)Nc1cccc(F)c1	·	·	·	·	–	·	·	·
CC(=O)N1CCN(Cc2nc3cc(NC(=O)c4ccc(F)cc4)ccc3n2C)CC1	–	–	–	–	–	·	·	·
CN(C)c1ccc(/C=N/NC(=O)c2ccco2)cc1	–	130	–	–	–	–	–	–
O=C(Nc1ccc(C(F)(F)F)cc1)c1cc(S(=O)(=O)NCC2COc3ccccc3O2)ccc1F (stereo unspecified)	–	136	–	–	–	–	–	–
Clc1ccc(/C=C/c2nc3ccccc3[nH]2)c(Cl)c1	–	–	–	–	–	·	·	·
COC(=O)c1cc(C(C)=O)c(C)[nH]c1=O	–	128	–	–	–	–	–	–
COc1ccc(-c2noc(CN3CCOCC3)n2)cc1OC	–	1.0[inhibitor]	–	0.0[inhibitor]	–	–	–	–

High-throughput results as filed in PubChem.
